# PubChem BioAssay (Tox21)
# A number with no mark means an inactive call. Records with an inconclusive call do not appear. Where a call stands in place of a potency, no number is given. Activity calls are given as the source filed them. Calls follow the shape of the dose curve; as a rule, active = well fitted curve in the direction sought with a large enough effect in the repeat runs; inconclusive = weak or mixed curves; inactive = no such curve, though single readings can be large; an effect the other way counts as inactive or inconclusive.
# How the values were obtained:
# [1] = qHTS RealTime-Glo MT Cell Viability Assay in HepG2 cells - 40 hour (AID 1224870); also: nearly all actives have a fitted effect of over 50% in size; also: potency is read from the fitted curve at half-maximal effect
# Procedure, shortened: (§1)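 HepG2 cells mixed with RealTime-Glo MT reagents (NanoLuc plus cell-permeant prosubstrate) were seeded at 600 cells/well, incubated 5 h at 37 C/5% CO2, then pinned with compounds in DMSO; nonlytic luminescence tracked viability during 40 h treatment.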
# [2] = A CellTox Green Cytotoxicity Assay to monitor cytotoxicity in HEK293 cells - 40 hour (AID 1224871); also: nearly all actives have a fitted effect of over 45% in size
# Procedure, shortened: (§2)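 Real-time, in one plate: 600 HEK293 cells/well with dead-cell DNA dye, pinned compound after 5 h, 37 C incubation over 40 h; viable cells give no appreciable fluorescence.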
# [3] = qHTS RealTime-Glo MT Cell Viability Assay in HEK293 cells - 16 hour (AID 1224872); also: nearly all actives have a fitted effect of over 50% in size; also: potency is read from the fitted curve at half-maximal effect
# Procedure, shortened: (§3)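 HEK293 cells were seeded at 600 cells/well together with NanoLuc luciferase and cell-permeant prosubstrate, preincubated 5 h at 37 C/5% CO2, then given compound in DMSO by pintool. Luminescence from viable-cell prosubstrate reduction was read repeatedly over 40 h.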
# [4] = qHTS RealTime-Glo MT Cell Viability Assay in HepG2 cells - 8 hour (AID 1224873); also: nearly all actives have a fitted effect of over 55% in size; also: potency is read from the fitted curve at half-maximal effect
# Procedure, shortened: as §1
# [5] = qHTS RealTime-Glo MT Cell Viability Assay in HEK293 cells - 40 hour (AID 1224874); settings: RealTime-Glo luminescence; max response: stronger effect = lower value; also: nearly all actives have a fitted effect of over 50% in size; also: potency is read from the fitted curve at half-maximal effect
# Procedure, shortened: (§4)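 Kinetic, non-lysing viability readout. Seed HEK293 (600/well) with reagent, incubate 5 h at 37 C/5% CO2, pin 23 nL compound in DMSO, incubate at 37 C, read luminescence at 0, 8, 16, 24, 32, 40 h.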
# [6] = A CellTox Green Cytotoxicity Assay to monitor cytotoxicity in HEK293 cells - 24 hour (AID 1224875); also: series mostly up to about 77 µM; nearly all actives have a fitted effect of over 45% in size
# Procedure, shortened: as §2
# [7] = A CellTox Green Cytotoxicity Assay to monitor cytotoxicity in HepG2 cells - 16 hour (AID 1224876); also: nearly all actives have a fitted effect of over 45% in size
# Procedure, shortened: (§5)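 Cytotoxicity was tracked as dead-cell DNA fluorescence in HepG2 cells treated with test compounds at 37 C; each time-point value comes from one kinetic series spanning 0, 8, 16, 24, 32 and 40 h.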
# [8] = qHTS RealTime-Glo MT Cell Viability Assay in HepG2 cells - 32 hour (AID 1224877); also: nearly all actives have a fitted effect of over 55% in size; also: potency is read from the fitted curve at half-maximal effect
# Procedure, shortened: (§6)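 HepG2 cells were seeded at 600 cells/well together with NanoLuc luciferase and a cell-permeant prosubstrate, preincubated 5 h at 37 C/5% CO2, then pin-dosed with compounds in DMSO. Nonlytic luminescence from viable cells was read at each time point.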
# [9] = A CellTox Green Cytotoxicity Assay to monitor cytotoxicity in HepG2 cells - 24 hour (AID 1224878); also: nearly all actives have a fitted effect of over 45% in size
# Procedure, shortened: as §5
# [10] = qHTS RealTime-Glo MT Cell Viability Assay in HEK293 cells - 0 hour (AID 1224880); also: nearly all actives have a fitted effect of over 45% in size; also: potency is read from the fitted curve at half-maximal effect
# Procedure, shortened: as §4
# [11] = A CellTox Green Cytotoxicity Assay to monitor cytotoxicity in HEK293 cells - 32 hour (AID 1224881); also: nearly all actives have a fitted effect of over 40% in size
# Procedure, shortened: as §2
# [12] = A CellTox Green Cytotoxicity Assay to monitor cytotoxicity in HepG2 cells - 0 hour (AID 1224882); also: nearly all actives have a fitted effect of over 35% in size
# Procedure, shortened: as §5
# [13] = A CellTox Green Cytotoxicity Assay to monitor cytotoxicity in HepG2 cells - 32 hour (AID 1224883); also: nearly all actives have a fitted effect of over 50% in size
# Procedure, shortened: as §5
# [14] = A CellTox Green Cytotoxicity Assay to monitor cytotoxicity in HEK293 cells - 8 hour (AID 1224884); also: nearly all actives have a fitted effect of over 35% in size
# Procedure, shortened: as §2
# [15] = qHTS RealTime-Glo MT Cell Viability Assay in HepG2 cells - 16 hour (AID 1224885); also: nearly all actives have a fitted effect of over 50% in size; also: potency is read from the fitted curve at half-maximal effect
# Procedure, shortened: as §6
# [16] = qHTS RealTime-Glo MT Cell Viability Assay in HEK293 cells - 24 hour (AID 1224886); also: nearly all actives have a fitted effect of over 50% in size; also: potency is read from the fitted curve at half-maximal effect
# Procedure, shortened: as §3
# [17] = qHTS RealTime-Glo MT Cell Viability Assay in HepG2 cells - 0 hour (AID 1224889); also: nearly all actives have a fitted effect of over 50% in size; also: potency is read from the fitted curve at half-maximal effect
# Procedure, shortened: as §6
# [18] = A CellTox Green Cytotoxicity Assay to monitor cytotoxicity in HepG2 cells - 40 hour (AID 1224879); also: nearly all actives have a fitted effect of over 40% in size
# Procedure, shortened: as §5
# [19] = qHTS RealTime-Glo MT Cell Viability Assay in HEK293 cells - 8 hour (AID 1224887)
# Procedure, shortened: as §4
# [20] = A CellTox Green Cytotoxicity Assay to monitor cytotoxicity in HEK293 cells - 16 hour (AID 1224888); also: nearly all actives have a fitted effect of over 35% in size
# Procedure, shortened: as §2
smiles,measurement,setting,value
C=CC(C)(C)CC(=O)OC,Potency,[1],inactive
same,Potency,[2],inactive
same,Potency,[3],1.38 µM (active)
same,Potency,[4],inactive
same,Potency,[5],1.55 µM (active)
same,Potency,[6],inactive
same,Potency,[7],inactive
same,Potency,[8],inactive
same,Potency,[9],inactive
same,Potency,[10],inactive
same,Potency,[11],inactive
same,Potency,[12],inactive
same,Potency,[13],inactive
same,Potency,[14],inactive
same,Potency,[15],inactive
same,Potency,[16],1.38 µM (active)
same,Potency,[17],inactive
COc1ccccc1N=Nc1c(S(=O)(=O)O)cc2cc(S(=O)(=O)O)cc(NC(C)=O)c2c1O,Potency,[1],inactive
same,Potency,[2],inactive
same,Potency,[3],inactive
same,Potency,[4],inactive
same,max response,[5],1.04%
same,Potency,[6],inactive
same,Potency,[7],inactive
same,Potency,[8],inactive
same,Potency,[9],inactive
same,Potency,[18],inactive
same,Potency,[10],inactive
same,Potency,[11],inactive
same,Potency,[12],inactive
same,Potency,[13],inactive
same,Potency,[15],inactive
same,Potency,[16],inactive
same,Potency,[19],inactive
same,Potency,[20],inactive
same,Potency,[17],inactive
N#C[C@@H]1C[C@@H]2C[C@@H]2N1C(=O)[C@@H](N)C12CC3CC(CC(O)(C3)C1)C2,Potency,[1],inactive
same,Potency,[2],inactive
same,Potency,[3],inactive
same,Potency,[4],inactive
same,max response,[5],10.4%
same,Potency,[6],inactive
same,Potency,[7],inactive
same,Potency,[8],inactive
same,Potency,[9],inactive
same,Potency,[18],inactive
same,Potency,[10],inactive
same,Potency,[11],inactive
same,Potency,[12],inactive
same,Potency,[13],inactive
same,Potency,[14],inactive
same,Potency,[15],inactive
same,Potency,[20],inactive
same,Potency,[17],inactive
O=C(O)C(Cc1cc(I)c(O)c(I)c1)c1ccccc1 (stereo unspecified),Potency,[1],inactive
same,Potency,[2],inactive
same,Potency,[3],inactive
same,Potency,[4],inactive
same,max response,[5],0.775%
same,Potency,[6],inactive
same,Potency,[7],inactive
same,Potency,[8],inactive
same,Potency,[9],inactive
same,Potency,[18],inactive
same,Potency,[10],inactive
same,Potency,[11],inactive
same,Potency,[12],inactive
same,Potency,[13],inactive
same,Potency,[14],inactive
same,Potency,[15],inactive
same,Potency,[19],inactive
same,Potency,[20],inactive
same,Potency,[17],inactive
C[N+](C)(C)CCOC(N)=O,Potency,[1],inactive
same,Potency,[2],inactive
same,Potency,[3],inactive
same,Potency,[4],inactive
same,max response,[5],0.438%
same,Potency,[6],inactive
same,Potency,[7],inactive
same,Potency,[8],inactive
same,Potency,[9],inactive
same,Potency,[18],inactive
same,Potency,[10],inactive
same,Potency,[11],inactive
same,Potency,[13],inactive
same,Potency,[14],inactive
same,Potency,[15],inactive
same,Potency,[19],inactive
same,Potency,[20],inactive
same,Potency,[17],inactive
CC(C)CCCCCOC(=O)CCCCC(=O)OCCCCCC(C)C,Potency,[1],inactive
same,Potency,[2],inactive
same,Potency,[3],inactive
same,Potency,[4],inactive
same,max response,[5],3.71%
same,Potency,[6],inactive
same,Potency,[7],inactive
same,Potency,[8],inactive
same,Potency,[9],inactive
same,Potency,[18],inactive
same,Potency,[10],inactive
same,Potency,[11],inactive
same,Potency,[12],inactive
same,Potency,[13],inactive
same,Potency,[15],inactive
same,Potency,[16],inactive
same,Potency,[19],inactive
same,Potency,[20],inactive
same,Potency,[17],inactive
C[C@]12CCC(=O)C=C1C=C[C@@H]1[C@@H]2CC[C@@]2(C)[C@H]1CC[C@@]21CCC(=O)O1,Potency,[1],inactive
same,Potency,[2],inactive
same,Potency,[3],inactive
same,Potency,[4],inactive
same,max response,[5],-25.7%
same,Potency,[6],inactive
same,Potency,[7],inactive
same,Potency,[8],inactive
same,Potency,[9],inactive
same,Potency,[10],inactive
same,Potency,[11],inactive
same,Potency,[12],inactive
same,Potency,[13],inactive
same,Potency,[14],inactive
same,Potency,[15],inactive
same,Potency,[16],inactive
same,Potency,[20],inactive
same,Potency,[17],7.56 µM (active)
C=C(C)C(=O)OCCOC(=O)CC(C)=O,Potency,[1],inactive
same,Potency,[2],inactive
same,Potency,[3],inactive
same,Potency,[4],inactive
same,max response,[5],1.19%
same,Potency,[6],inactive
same,Potency,[7],inactive
same,Potency,[8],inactive
same,Potency,[9],inactive
same,Potency,[10],inactive
same,Potency,[11],inactive
same,Potency,[12],inactive
same,Potency,[13],inactive
same,Potency,[14],inactive
same,Potency,[15],inactive
same,Potency,[16],inactive
same,Potency,[19],inactive
same,Potency,[17],inactive
OCC1CC=CCC1 (stereo unspecified),Potency,[1],inactive
same,Potency,[2],inactive
same,Potency,[3],inactive
same,Potency,[4],inactive
same,max response,[5],-1.94%
same,Potency,[6],inactive
same,Potency,[7],inactive
same,Potency,[8],inactive
same,Potency,[9],inactive
same,Potency,[18],inactive
same,Potency,[10],inactive
same,Potency,[11],inactive
same,Potency,[13],inactive
same,Potency,[14],inactive
same,Potency,[15],inactive
same,Potency,[19],inactive
same,Potency,[20],inactive
same,Potency,[17],inactive
CCC(=O)Oc1ccc(/C(CC)=C(\CC)c2ccc(OC(=O)CC)cc2)cc1,Potency,[1],inactive
same,Potency,[2],inactive
same,Potency,[3],24.5 µM (active)
same,Potency,[4],inactive
same,Potency,[5],17.4 µM (active)
same,Potency,[6],inactive
same,Potency,[7],inactive
same,Potency,[8],inactive
same,Potency,[9],inactive
same,Potency,[18],inactive
same,Potency,[10],inactive
same,Potency,[11],inactive
same,Potency,[12],inactive
same,Potency,[13],inactive
same,Potency,[14],inactive
same,Potency,[15],inactive
same,Potency,[20],inactive
same,Potency,[17],inactive
CC[C@H](NC(=O)c1cc(F)ccc1NS(=O)(=O)c1cccc2cccnc12)c1ccccc1,Potency,[1],52 µM (active)
same,Potency,[2],inactive
same,Potency,[3],inactive
same,Potency,[4],41.3 µM (active)
same,max response,[5],-13%
same,Potency,[6],inactive
same,Potency,[7],inactive
same,Potency,[8],52 µM (active)
same,Potency,[9],inactive
same,Potency,[10],23.2 µM (active)
same,Potency,[11],inactive
same,Potency,[12],inactive
same,Potency,[13],inactive
same,Potency,[14],inactive
same,Potency,[15],46.3 µM (active)
same,Potency,[16],inactive
same,Potency,[20],inactive
CC(C)OCC1CO1 (stereo unspecified),Potency,[1],inactive
same,Potency,[2],inactive
same,Potency,[3],inactive
same,Potency,[4],inactive
same,max response,[5],11.5%
same,Potency,[6],inactive
same,Potency,[7],inactive
same,Potency,[8],inactive
same,Potency,[9],inactive
same,Potency,[18],inactive
same,Potency,[10],inactive
same,Potency,[11],inactive
same,Potency,[13],inactive
same,Potency,[14],inactive
same,Potency,[15],inactive
same,Potency,[16],inactive
same,Potency,[19],inactive
same,Potency,[17],inactive
ON(Cc1ccccc1)Cc1ccccc1,Potency,[1],inactive
same,Potency,[2],inactive
same,Potency,[3],inactive
same,Potency,[4],inactive
same,max response,[5],4.01%
same,Potency,[6],inactive
same,Potency,[7],inactive
same,Potency,[8],inactive
same,Potency,[9],inactive
same,Potency,[18],inactive
same,Potency,[10],inactive
same,Potency,[11],inactive
same,Potency,[12],inactive
same,Potency,[13],inactive
same,Potency,[14],inactive
same,Potency,[15],inactive
same,Potency,[19],inactive
same,Potency,[20],inactive
same,Potency,[17],inactive
